Key:
[1] = target: T1, Aspartate--tRNA(Asp/Asn) ligase (Mycobacterium tuberculosis (strain ATCC 25618 / H37Rv)) (UniProt P9WFW3); experiment: Assay for Asp RNA synthetase-1 from Mycobacterium tuberculosis; format: functional; set-up: scale not given: direction of the effect not stated beside the values; conditions: 30 µM; also: in the data most compounds retested in dose-response had high values
T1 sequence (whole entry): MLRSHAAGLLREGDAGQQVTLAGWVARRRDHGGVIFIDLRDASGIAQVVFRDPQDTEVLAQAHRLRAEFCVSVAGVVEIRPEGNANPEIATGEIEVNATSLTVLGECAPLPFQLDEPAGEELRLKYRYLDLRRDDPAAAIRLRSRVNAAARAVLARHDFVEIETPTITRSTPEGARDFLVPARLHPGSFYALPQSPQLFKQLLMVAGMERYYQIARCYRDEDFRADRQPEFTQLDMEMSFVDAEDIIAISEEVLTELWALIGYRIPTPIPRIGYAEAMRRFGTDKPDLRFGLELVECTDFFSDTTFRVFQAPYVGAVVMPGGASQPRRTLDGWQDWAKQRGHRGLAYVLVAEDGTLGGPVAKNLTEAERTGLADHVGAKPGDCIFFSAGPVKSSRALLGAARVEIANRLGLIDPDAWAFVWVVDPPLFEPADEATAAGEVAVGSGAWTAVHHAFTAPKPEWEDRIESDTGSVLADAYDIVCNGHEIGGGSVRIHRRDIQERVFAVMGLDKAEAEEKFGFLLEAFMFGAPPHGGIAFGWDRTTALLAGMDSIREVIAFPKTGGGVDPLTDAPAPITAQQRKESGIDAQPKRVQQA

[2] = target: Shiga toxin 2 (Escherichia coli O157:H7) (UniProt P09385+P09386); experiment: E. coli 0.157:H7 Shiga Toxin SOP - stx2 screening assay; format: functional; set-up: scale not given: direction of the effect not stated beside the values; conditions: 30 µM

| Structure (SMILES) | Percent Effect [1] [%] | Percent Effect [2] [%] |
| --- | --- | --- |
| O=C(NC1CC1)c1ccc2ccc(N3CCN(CC4CC4)CC3)n2c1 | -1.8 | -80.6 |
| Cc1ccccc1C(=O)NCc1ccc(N2CCNC(=O)C2)c(F)c1 | -0.569 | 0.0326 |
| Cc1noc(C)c1CN(C)C(=O)NC1CCN(c2ncccn2)CC1 | 0.9 | 9.61 |
| Cc1cc(C)n(CC2CCCN2C(=O)c2cnn(C)c2C2CC2)n1 (stereo unspecified) | 1.84 | 1.91 |
| CCOc1c(Cl)cccc1NCc1cc(C)on1 | -1.21 | -64.7 |
| Cc1cccc(CN2CCC3(CCN(Cc4ccccn4)C3)C2=O)c1 (stereo unspecified) | 0.956 | -19.6 |
| Cc1ccc(OCC(=O)NCC(C)C)nc1 | -3.37 | -28.9 |
| NC(=O)C1CN(Cc2c[nH]cn2)CCN(C2CCOCC2)C1 (stereo unspecified) | -0.938 | -0.548 |
| O=C(CCc1ccccc1)Nc1ncccc1OC(F)F | -3.26 | -5.61 |
| CSCC(=O)N1C[C@H]2CC[C@@H]1CN(Cc1ccccc1)C2 | 4.28 | -4.7 |
| COCCN1C(=O)CC(N2CCN(c3ccc(OC)cc3)CC2)C1=O (stereo unspecified) | -5.68 | 3.53 |
| Cc1ncnc2c1CCN(Cc1ccccn1)CC2 | 1.8 | -19.4 |
| CC1=N[C@@]2(CC[C@@H]3CN(S(=O)(=O)N(C)C)C[C@@H]32)C(=O)N1CC(C)C | 6.65 | -4.62 |
| Cc1cnn(CC2CN(c3ncnc4ccccc34)CCO2)c1 (stereo unspecified) | -7 | 6.94 |
| Cc1nn2c(N3CCC(O)C3)cc(-c3ccccc3)nc2c1C (stereo unspecified) | -2.73 | -33.6 |
| COC(=O)c1sccc1S(=O)(=O)N1CCC(Oc2cccnn2)CC1 | -2.42 | -7.45 |
| Cc1nc(C)n(CC2CN(Cc3cccnc3)CCO2)n1 (stereo unspecified) | 5.17 | 26.5 |
| O=C(N1CCCC1)N1CCc2ncnc(C3CCOC3)c2CC1 (stereo unspecified) | -0.956 | -10.8 |
| O=c1cc2c(nn1CN1CCOCC1)CCC2 | 2.64 | -10.5 |
| Fc1ccccc1-c1noc2c1CN(CC1CC1)CC2 | -1.29 | -8.88 |
| CCS(=O)(=O)N1CC[C@]2(C[C@@H](OCC3CC3)CO2)C1 | -1.4 | 11 |
| Cc1ccc(S(=O)(=O)N2CCOc3ccccc32)cc1C(=O)O | -1.83 | -32.8 |
| Cc1nn(C)c(C)c1C1CCCN1CC(=O)Nc1ccncc1 (stereo unspecified) | 1.52 | 11.1 |
| CNS(=O)(=O)Cc1ccc(CNC(=O)c2ccc(C)[nH]c2=O)cc1 | -0.577 | -39.3 |
| Cn1ccc(CN2CCC(NC(=O)NC3CCCCC3)CC2)cc1=O | -0.833 | -11.2 |
| Cc1occc1C(=O)N1CCC2(CCC(C(=O)NCC3CC3)O2)CC1 (stereo unspecified) | -0.182 | -6.83 |

| Structure (SMILES) | Percent Effect [1] [%] | Percent Effect [2] [%] |
| --- | --- | --- |
| COc1ccc(C2(CNC(C)c3nnc(C)o3)CCCCC2)cc1 (stereo unspecified) | 2.67 | -2.63 |
| O=C(NC1=NCCCN1c1ccc(Cl)cc1)c1cccc(Cl)c1 | 8.32 | -69.6 |
| NCc1cn(-c2ccccc2C(=O)NCc2ccccc2)cn1 | -1.51 | -5.86 |
| c1cnc(-c2nc(CNCCn3cccn3)cs2)nc1 | -1.5 | 5.58 |
| c1cnc(N2CCC3(CC2)CN(CC2CC2)c2ccccc23)nc1 | 3.62 | -25 |
| Cc1nc(C2CCCCN2C(=O)c2ccccc2)ncc1C(=O)N(C)C (stereo unspecified) | -6.63 | -5.42 |
| Cc1nc(C)n(CC2CCCN2Cc2nc(C3CC3)no2)n1 (stereo unspecified) | 0.278 | -16.4 |
| CCC(CC)c1cc(CNC(=O)N2CCCC(N(C)C)C2)on1 (stereo unspecified) | -1.74 | 9.62 |
| COCCN(Cc1ccc(F)cc1Cl)C(=O)c1ccncc1 | -5.35 | 12 |
| Cc1nn(C)c(Cl)c1C1CCCN1CC(=O)NCc1ccccn1 (stereo unspecified) | -2.78 | -10.8 |
| O=C(N1CCOCC1)[C@@]12CCO[C@@H]1CCN(CCN1CCCCC1)C2 | 3.6 | -37.5 |
| CCC1CCCCCN1C(=O)c1nnc2ccccc2c1N (stereo unspecified) | -3.53 | -2.87 |
| CS(=O)(=O)N1CCCC12CCCN(S(=O)(=O)c1cc(F)cc(F)c1)C2 (stereo unspecified) | -0.24 | 2.89 |
| CN(Cc1cnn(-c2ccccc2)n1)CC1CCCN1c1cccnn1 (stereo unspecified) | 1.85 | 16 |
| Cn1nc2c(cc1=O)CN(Cc1coc(-c3cccs3)n1)CC2 | 39.2 | -29.8 |
| O=C(c1cccc(F)c1)N1CCOC(c2nc(-c3ncccn3)no2)C1 (stereo unspecified) | -5.54 | 3.39 |
| Cc1nc(C)n(CC2CCCN2Cc2cscn2)n1 (stereo unspecified) | -5.82 | 24.1 |
| Cn1cnc2c1CCN(Cc1cccc(C(N)=O)c1)C2 | -3.03 | -13.1 |
| Cc1nn(C)c(C)c1C1CCCN1Cc1nc(C)c2ccccc2n1 (stereo unspecified) | 0.742 | 10.8 |
| CS(=O)(=O)N1CCOC2(CCCN(c3cnccn3)C2)C1 (stereo unspecified) | -5.91 | -3.98 |
| CN(C)C(C(=O)N1CCC(N2CCSCC2)CC1)c1ccccc1F (stereo unspecified) | -8.47 | -3.63 |
| CC(C)c1nnc2n1CCN(CC(=O)Nc1nncs1)C2 | -2.1 | 10 |
| Nc1nc(CN2CCCC(Cn3cncn3)C2)nc2ccccc12 (stereo unspecified) | 0.466 | -13.2 |
| Cc1csc(N2CCCN(C(=O)C(C(C)C)n3cncn3)CC2)n1 (stereo unspecified) | -2.24 | 15.4 |
| CCCN1CCCn2nc(CNS(=O)(=O)c3cccc(C#N)c3)cc2C1 | -1.36 | 28.5 |
| Cc1cc(C(C)C(=O)N2CCCN(Cc3cscn3)CC2)c(C)o1 (stereo unspecified) | -4.75 | 19.4 |

| Structure (SMILES) | Percent Effect [1] [%] | Percent Effect [2] [%] |
| --- | --- | --- |
| O=C(Nc1cccnc1)[C@H]1C[C@@H]2CN(C(=O)NC3CCCC3)C[C@H]1O2 | 2.61 | -2.93 |
| CCc1nccn1C1CCCN(C(=O)CCCNc2ncccn2)C1 (stereo unspecified) | -4.79 | 8.61 |
| CCc1ccc(CN2CCCC(CO)(CCOC)C2)cc1 (stereo unspecified) | -1.96 | -14 |
| O=C(COc1ccc(C(F)(F)F)cc1)NS(=O)(=O)c1cccnc1 | 6.95 | 15 |
| O=C(c1ccc(F)cc1)N1CCN2C[C@H](OCc3ccccn3)C[C@H]2C1 | -1.3 | 10.7 |
| CCOCC1CN(C(=O)C2=CCCC2)Cc2cnn(CC)c21 (stereo unspecified) | -0.107 | 3.46 |
| O=C(CN1CC(n2cccn2)C1)NCCc1c[nH]c2ccccc12 | -0.903 | -2.74 |
| COCCN1CCC2(CC1)CN(C(=O)N(C)C)c1ccc(C)cc12 | 0.0764 | -2.72 |
| CC(NC(=O)C1=NN(C)C(=O)CC1)c1ccc(F)cc1F (stereo unspecified) | -4.46 | -6.55 |
| O=c1cc(CN2CCCC2)nc2n1CCCN(Cc1ccsc1)C2 | -4.85 | -22.4 |
| CCn1ccnc1CNCC1CCCN1c1cccnn1 (stereo unspecified) | -8.36 | 6.68 |
| Cc1cnccc1N1CCCN(C(=O)CCCS(N)(=O)=O)CC1 | -1.55 | -11.6 |
| CCn1ncc(NC(=O)c2cc(C3CC3)nc3c2c(C)nn3C)c1C | -1.99 | -23 |
| CN(Cc1nc(N)c2ccccc2n1)CC1CCCN1c1cccnn1 (stereo unspecified) | 4.61 | 24.7 |
| COc1cccc(COCC(=O)N2CCCC(c3nncn3C)C2)c1 (stereo unspecified) | -1.97 | 8.24 |
| CCc1nnc(Nc2cccc(C3CCN(CCO)CC3)n2)s1 | -4.6 | -9.69 |
| Cc1c[nH]nc1C1CCN(S(=O)(=O)N(C)C)CC1 | 2.31 | -2.83 |
| CCOc1ccccc1-c1noc(CN2CCCC(O)C2)n1 (stereo unspecified) | -5.33 | 2.11 |
| COc1cccc(CN(C)C(=O)CCC(=O)c2ccc(Cl)cc2)c1OC | -1.19 | -1.09 |
| O=C(Cc1ccccn1)N1CCN(C(=O)c2cccc3[nH]ncc23)CC1 | -2.75 | 1.83 |
| CN(C)C(=O)N1C[C@@H]2CC[C@H](C1)N(C(=O)CCCn1cncn1)C2 | 1.35 | 4.19 |
| CCC(=O)N1CCCC(c2cc(Nc3ncccn3)nc(C)n2)C1 (stereo unspecified) | 1.35 | 12.4 |
| Cc1ccc(CNC(=O)NCCCn2nc3ccccn3c2=O)s1 | 7.2 | 0.512 |
| c1ccc(CCCN2CC(n3cccn3)C2)cc1 | -4.05 | -12.1 |
| CCc1nc(CN2CCCN(c3nccs3)CC2)no1 | 2 | -3.78 |
| CCS(=O)(=O)N1CCc2ccc(NC(=O)Nc3ccc(F)cc3F)cc21 | 1.65 | -10.5 |

| Structure (SMILES) | Percent Effect [1] [%] | Percent Effect [2] [%] |
| --- | --- | --- |
| Cc1nc(CN2CCOC(CN(C)c3cccnn3)C2)cs1 (stereo unspecified) | -1.09 | 7.32 |
| CCC(NC(N)=O)c1ccccc1OCC(=O)N1CCCC1 (stereo unspecified) | -1.5 | -58.1 |
| COCC1CN(C(=O)CNC(C)=O)Cc2ncnn2C1 (stereo unspecified) | 0.773 | -26.6 |
| COCCN(Cc1ccoc1)C(=O)c1ccccc1Cl | 2.46 | 6.17 |
| CCCNC(=O)c1c(-n2cnnn2)sc2c1CCC2 | 1.26 | -42 |
| COc1c(C2CCCN2Cc2c(C)noc2C)c(C)nn1C (stereo unspecified) | 1.48 | 6.54 |
| Cc1nc(C)n(CC2CCCN2CCCc2ccccc2)n1 (stereo unspecified) | 0.747 | -14.3 |
| CN(Cc1cncnc1)Cc1cn2c(n1)CN(C1CCOC1)CC2 (stereo unspecified) | 7.69 | -15.6 |
| c1cnn(-c2ccc(CN3CCOC(Cn4cncn4)C3)cc2)c1 (stereo unspecified) | 4.05 | 9.62 |
| COc1cccc2c1OCC(CNC(=O)CSc1nc(N)n[nH]1)C2 (stereo unspecified) | 2.1 | 6.55 |
| CC(C(=O)NCc1cccc(N2CC=CC2)c1)n1cccn1 (stereo unspecified) | -1.41 | 27.1 |
| CN(C)CCN1C[C@@H]2CN(C(=O)c3ccsc3)C[C@@H]2C1=O | -4.34 | -40.9 |
| CCc1nc(C2CCCN2Cc2nnc(Cc3ccccc3)o2)no1 (stereo unspecified) | -0.231 | 6.08 |
| Cn1ccc(C(=O)N2CCN(c3cc(C#N)ccn3)CC2)cc1=O | 3.75 | 1.09 |
| COc1ccc(OC)c(C2CCN(Cc3nc(C)n4ccccc34)C2)c1 (stereo unspecified) | -1.14 | 10.1 |
| Cc1ccccc1CNC(=O)CN1CCN(Cc2nccn2C)CC1 | 8.88 | 6.67 |
| Cc1cnc(CN(Cc2ccccc2)CC(O)c2cccs2)cn1 (stereo unspecified) | -1.43 | -15.5 |
| O=C1CCC2(CCN(Cc3cc(F)cc(F)c3)CC2)CN1CCO | -0.529 | 6.69 |
| CC(=O)Nc1ncc(S(=O)(=O)Nc2ccc(F)cc2)s1 | 2 | -10.2 |
| CN(Cc1ccco1)[C@@H]1CN(Cc2ccc(F)cc2)C[C@@H]2CCCO[C@@H]21 | 6.12 | 7.23 |
| O=C(CCNC(=O)c1ccccc1)Nc1ccncc1 | -1.89 | -111 |
| Fc1cnc(N2CCOCC3(CCCN(c4nncs4)C3)C2)nc1 (stereo unspecified) | -3.89 | 6.61 |
| Cc1ccc(N2CCCC(NCc3cscn3)C2)nn1 (stereo unspecified) | 10.3 | 15.1 |
| CCc1ncc2c(n1)CN(C(=O)COC)C2 | 2.9 | -5.79 |
| COCc1cccc(CNC(=O)CN2CCCC2c2noc(C)n2)c1 (stereo unspecified) | -0.723 | 14.4 |
